Bioassay records from PubChem.
AID inh: activation induced cytidine deaminase inhibition | Q9GZX7 | AID deamination FRET fluorescence, UDG-coupled, 4 h | Potency, µM (doses to about 115 µM), hits mostly inhibitors | 91,000 tested, 0.32% active; note: nearly all actives have a fitted effect of over 25% in size
Target sequence (Q9GZX7 whole entry, looked up): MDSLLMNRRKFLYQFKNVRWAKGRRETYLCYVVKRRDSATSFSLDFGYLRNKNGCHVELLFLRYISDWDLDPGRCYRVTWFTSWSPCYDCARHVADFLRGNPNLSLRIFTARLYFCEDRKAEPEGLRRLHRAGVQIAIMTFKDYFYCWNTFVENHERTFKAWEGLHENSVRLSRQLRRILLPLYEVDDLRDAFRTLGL
UDG counterscr: UDG inhibition counter-screen | 91,000 tested, 0.14% active | FRET deamination/UDG coupled assay, UDG read, 4 h | Potency, µM (top dose mostly 115 µM), without a hit: top-dose activity change, negative = inhibition, hits mostly inhibitors; note: nearly all actives have a fitted effect of over 65% in size
An asterisk follows results filed as active; i = inactive; ? = inconclusive; [ ] = another dose, or the depositor's remark. In the library only some 0.47% were active in any assay of this set; here they are far more common. Calls come from the whole dose curve; as a rule, active = well fitted curve in the direction sought with a large enough effect; inconclusive = small, poorly fitted or top-dose-only effect, or another doubt; inactive = no such curve, though single readings can be large; an effect the other way counts as inactive or inconclusive. % is set by controls: 0 for no effect and ±100 for the full control effect; potency is the fitted concentration of half-maximal effect.

SMILES	AID inh	UDG counterscr
Cc1ccc(C2CCN(C(=O)c3cnn(-c4ccc(C)cc4)c3C3CCN(C(=O)OC(C)(C)C)CC3)C2)cc1 (centres undefined)	i	52.4%
COc1ccccc1N1CCN(C(=O)c2cn(CC(C)C)c(=O)c3c2c2ccccc2n3C)CC1	i	-5.2%
CCN1CCN(CCCNC(=O)c2cnn(-c3ccc(C)cc3)c2C2CCN(C(=O)OC(C)(C)C)CC2)CC1	i	9.6%
Cn1nc(CC(=O)Nc2ccc(S(=O)(=O)N3CCCCCC3)cc2)c2ccccc2c1=O	i	-3.5%
COc1ccccc1OC(C(=O)NC1CC1)c1ccccc1 (centres undefined)	i	-3.3%
Cc1cc(NC(=O)c2oc3c(c2C)-c2[nH]ncc2CC3)ccc1Br	35.5µM*	-16.9%[57.5 µM]
O=C(COc1ccc(F)cc1)NC1CCCN(c2ncccn2)C1 (centres undefined)	i	-19.0%
COc1ccc(NC(=O)CN(Cc2ccccc2)S(=O)(=O)c2ccc(C)cc2)cc1Cl	i	89.1µM*
CCCCc1c(C)c2ccc(OC)c(/C(C)=N/O)c2oc1=O	i	6.3%
NC(=O)COc1ccc(C2CC(=O)Nc3nc(N4CCCCC4)sc32)cc1 (centres undefined)	22.4µM*	-14.5%
N#C/C(=C\c1ccc(-c2ccc(C(=O)O)cc2)o1)c1nc2ccccc2[nH]1	i	-14.3%
Cc1oc2cc(OS(C)(=O)=O)ccc2c(=O)c1Oc1ccccc1Br	i	6.1%
COc1cc(/C=C2\N=C(SC)SC2=O)cc(OC)c1OC	i	5.5%
CCOc1ccc(-n2c(Cc3ccccc3)nnc2SCc2nc(-c3ccccc3OC)no2)cc1	?	-18.9%
Cn1c(=O)c2c(nc(NCc3ccccc3)n2Cc2cccc(Br)c2)n(C)c1=O	i	-11.5%
COc1ccc(-n2cc(-c3ccccc3)c3c(NC4CCCC4)ncnc32)cc1	35.5µM*	-8.2%[57.5 µM]
CC(C)(C)OC(=O)N1CCC(c2c(C(=O)N3CCC(c4ccccc4)C3)cnn2-c2ccc(Cl)cc2)CC1 (centres undefined)	39.8µM*	?
COC(=O)Cn1c(=O)c2c3c(sc2n(Cc2ccccc2)c1=O)CCC3	i	1.2%
N#C/C(=C\C=C\c1ccco1)C(=O)NC1CC1	i	1.9%
COC(=O)c1ccc(NC(=O)CN(Cc2ccccc2)S(=O)(=O)c2ccc(C)cc2)cc1	i	21.9%
CCCC(=O)N1CC(=O)Nc2ccc(Cl)cc2C1c1ccc(F)cc1 (centres undefined)	i	-1.2%
CC(C)Cc1nc2cccnc2n1C1CCN(S(=O)(=O)c2ccc3c(c2)CCCC3)CC1	i	79.4µM*
O=C(NCC(c1cccnc1)N1CCc2ccccc21)c1ccc(Cl)cc1 (centres undefined)	?	-11.5%
COc1ccc(-c2cc(C)no2)cc1S(=O)(=O)N1CCCC(C)C1 (centres undefined)	i	-9.4%
CC(Oc1ccccc1)c1nc(-c2ccc(Br)cc2)no1 (centres undefined)	i	-7.5%
SMILES	AID inh	UDG counterscr
CC(=O)N1CCc2c(sc3c2c(=O)n(Cc2ccccc2)c(=O)n3Cc2ccccc2Cl)C1	22.4µM*	-28.7%
COc1ccc(Cl)cc1NC(=O)CSc1nc2c(c(=O)n1CCc1ccccc1)SCC2	i	0.1%
Cc1nc2nc(SCC(=O)NCc3ccccc3Cl)nn2c(C)c1Cc1ccccc1	?	0.2%
COCCCNC(=O)c1oc2c(c1C)-c1nn(Cc3cccc(Cl)c3)cc1CC2	89.1µM*	-13.7%[57.5 µM]
CCC1CCCCN1S(=O)(=O)c1cc2c3c(c1)CC(=O)N3CCC2 (centres undefined)	i	89.1µM*
COc1ccc(CNC(=O)c2ccc(-c3nc(CS(=O)c4ccc(C)cc4)c(C)o3)cc2)cc1 (centres undefined)	?	89.1µM*
CCC1CCCCN1S(=O)(=O)c1ccc2c(c1)CCCN2C(C)=O (centres undefined)	i	-0.3%
Oc1ccc(N=Cc2ccc3ccccc3c2)cc1	14.1µM*	?
O=C(N/N=C/c1ccccc1F)C1CC1	i	-1.5%
Cc1ccc(C2=NC(c3ccccc3)=Nc3ccc(Cl)cc3N2)cc1	i	?
COc1ccc(NC(=O)CSc2nc3ccccc3nc2N2CCOCC2)c(OC)c1	?	-8.4%
Cc1ccc(C)c(N2CCN(C(=O)Cn3nc(Cc4cccnc4)c4ccccc4c3=O)CC2)c1	70.8µM*	-5.9%[57.5 µM]
Cc1cccc(NC(=O)CCN2CCN(Cc3cccc4ccccc34)CC2)c1	?	79.4µM*
CCc1ccccc1N(C)C(=O)c1nn(C)c2c1CSc1ccccc1-2	?	-4.4%[57.5 µM]
O=C(C1CC1)N(Cc1ccc2c(c1)CN(S(=O)(=O)c1ccccc1F)CCO2)c1ccccc1	?	0.0%
Cc1oc(-c2cccc(Cl)c2)nc1CN1CCC(C(=O)NCCCN2CCN(c3ccccc3F)CC2)CC1	i	-6.5%
CN(CCCNC(=O)c1cc2c(Cl)nc3ccccc3c2s1)Cc1ccccc1	22.4µM*	-7.4%
CCCC(C)(C)NC(=O)Cc1ccc(OC)c(OC)c1	i	-5.2%
O=[N+]([O-])c1c(Nc2cccc(Cl)c2Cl)cc(Cl)c2nonc12	i	-3.5%
